Test results: ChEMBL document CHEMBL3988442, “University of Dundee, Small-Polar-MMV Screening Library” (2021)
About 13,000 (27%) of roughly 48,000 compounds showed an effect of 50% or more. The list shows a part of the results.

These compounds were tested on Wolbachia pipientis (assay: Anti-Wolbachia Cell-Based Screen). Conditions: 5 µM.
Type: functional
Parameters: scale not given: in the data most compounds retested in dose-response had high values
`CCN(C1CCS(=O)(=O)C1)S(=O)(=O)c1cccc2cc(C)cnc12` (stereo not given) was tested, and the “Percent Effect” value was 2.36%. `O=c1[nH]c(NCc2cccc(-c3ccccc3)c2)nc2c1CCNC2` was tested, and the “Percent Effect” value was -0.2023%. With `Cl.Cl.OC(CN1CCN(Cc2ccc(F)c(F)c2)CC1)C1CC1` (stereo not given) the “Percent Effect” value was -1.298%. With `COCC1c2nnn(CC3CC3)c2CCN1C(=O)C1CCOCC1` (stereo not given) the “Percent Effect” value was -9.696%. In the case of `CN(C)S(=O)(=O)N1C[C@H]2CCC[C@@]2(COCc2cccnc2)C1.O=C(O)C(F)(F)F`, the “Percent Effect” value is reported as 15.15%. For `CN(Cc1cc(C2CC2)on1)C(=O)C(c1cccnc1)N1CCCC1` (stereo not given), the “Percent Effect” value was -7.414%. For `O=C1CC(NS(=O)(=O)c2ccccc2)CN1Cc1ccccc1` (stereo not given), the “Percent Effect” value was 4.424%. In the case of `O=C(NCc1nc(-c2ncccn2)no1)c1ccc(C2CCCO2)s1` (stereo not given), the “Percent Effect” value is reported as 1.896%. With `COc1ccccc1NC(=O)NCc1nnc(SC)n1C` the “Percent Effect” value was 134.3%. `NC(=O)CCS(=O)(=O)Cc1ccc(OCC(F)(F)F)cc1` was tested, and the “Percent Effect” value was -2.639%. In the case of `N#Cc1cccc(N2CCCC3(CN(C(=O)[C@H]4CCCO4)CCO3)C2)c1` (stereo not given in full), the “Percent Effect” value is reported as -7.794%. In the case of `CCOc1ccc(C(=O)NCc2ccnc(N3CCCC3)c2)cn1`, the “Percent Effect” value is reported as -6.067%. With `CN(c1cccc2ccccc12)S(=O)(=O)c1cc(C(=O)O)cs1` the “Percent Effect” value was -12.64%. With `COc1cccc(CN(C)Cc2ccc(C#N)cc2)c1OC` the “Percent Effect” value was -1.171%. `CN1CC(c2ccccc2)CC2(CCN(C(=O)c3ccccc3)CC2)C1` (stereo not given) was tested, and the “Percent Effect” value was 1.137%. For `CC(NC(=O)OC(C)(C)C)c1nnc(S(=O)(=O)Cc2ccc(Cl)cc2)o1` (stereo not given), the “Percent Effect” value was 137.4%. In the case of `CN(C)C(=O)C1CN(Cc2ccsc2)CCN(S(C)(=O)=O)C1` (stereo not given), the “Percent Effect” value is reported as 92.25%. `CC(C)Cc1cc(CNC(=O)c2cccc3c2OCC3)no1` was tested, and the “Percent Effect” value was -12.78%. For `Cc1ccc(C(=O)NCc2cccnc2N(C)C)s1`, the “Percent Effect” value was 92.24%. For `O=C(c1cc(COc2ccc3c(c2)OCO3)[nH]n1)N1CCOCC1`, the “Percent Effect” value was 16.23%. With `Cc1nnc(CN2CCCC2c2cccc(Br)c2)o1` (stereo not given) the “Percent Effect” value was 20.93%. With `Cc1nnsc1C(=O)N1CCC2(CC1)c1nc[nH]c1CCN2CC(C)C` the “Percent Effect” value was -5.32%. `Cc1ncc2c(n1)CN(C(C(N)=O)c1ccccc1)CC2` (stereo not given) was tested, and the “Percent Effect” value was 4.006%. In the case of `Cc1nc(C2CCCN2C(=O)CN(C)Cc2ccccc2)no1` (stereo not given), the “Percent Effect” value is reported as 10.99%. `CN(C)C1CCN(C(=O)c2ccc(Cn3ccccc3=O)o2)CC1` was tested, and the “Percent Effect” value was -4.856%. For `COc1cc(C)nc(N2CCN(C(=O)c3ccn(C)c(=O)c3)CC2)n1`, the “Percent Effect” value was 111.9%. For `Cn1c(CO)nnc1CC1CCN(Cc2ccc(C#N)cc2)CC1`, the “Percent Effect” value was 25.57%. With `COCC(=O)NCc1cc(=O)n2c(n1)CN(Cc1cccs1)CCC2` the “Percent Effect” value was 97.08%. For `CC(C)(C)c1coc([C@@H]2COCCN2CC2CC2)n1`, the “Percent Effect” value was -8.42%. In the case of `O=C([C@@H]1C[C@@H]2CCN(C3CCOCC3)C[C@@H]2O1)N1CCOCC1`, the “Percent Effect” value is reported as 114%. `CS(=O)(=O)N1CCCC1CS(=O)(=O)c1ccccc1` (stereo not given) was tested, and the “Percent Effect” value was 121.3%. For `Cc1cc(CNC(=O)C2CCCCN2C(=O)OC(C)(C)C)no1` (stereo not given), the “Percent Effect” value was 8.299%. With `Cc1ccc(Cl)c2ccc(NC(CO)CO)nc12` the “Percent Effect” value was -18.64%. For `CC(C1CC1)N(CC(=O)NCC(F)(F)F)C1CC1` (stereo not given), the “Percent Effect” value was -3.588%. `COCCNC(=O)C[C@@H]1COC[C@H]2CN(CC3CCOCC3)C[C@@H]12.O=C(O)C(F)(F)F` was tested, and the “Percent Effect” value was 95.67%. In the case of `CCc1cc(C(=O)N2CCC3(CCCN(CC4CC4)C3=O)C2)cs1` (stereo not given), the “Percent Effect” value is reported as 55.55%. For `CN(C)C(=O)CO[C@@H]1CC[C@H]2[C@H]1OCCN2c1ncccn1.O=C(O)C(F)(F)F`, the “Percent Effect” value was -13.26%. In the case of `Cc1cnn(CC2CCCN2C(=O)c2cccc(S(C)(=O)=O)c2)c1` (stereo not given), the “Percent Effect” value is reported as 115.2%. In the case of `c1cc(CN2CCCC2)cc(-n2ccnc2-c2ccncc2)c1`, the “Percent Effect” value is reported as -6.612%. For `CNC(=O)C(NC(=O)CCc1cccc(OC2CCCC2)c1)C(C)C` (stereo not given), the “Percent Effect” value was -3.816%. For `CCn1cnnc1CNC(=O)N1CCN(c2ccccc2Cl)CC1`, the “Percent Effect” value was 101.2%. `O=S1(=O)CCN(c2nc(C3CC3)ns2)CC1` was tested, and the “Percent Effect” value was -15.72%. For `Cc1n[nH]cc1CNCC(O)c1ccc(F)c(F)c1.Cl` (stereo not given), the “Percent Effect” value was -9.621%. `COCCN(C)C[C@@H]1CN(C(=O)c2ccc3c(c2)OCO3)C[C@@H]1CO` was tested, and the “Percent Effect” value was 100.3%. For `c1ccc(-n2ncc(CNCC3CCCN3c3cccnn3)n2)cc1` (stereo not given), the “Percent Effect” value was 8.726%. With `CCN(CC)C1CCN(c2nccc(C3CCCC3)n2)C1` (stereo not given) the “Percent Effect” value was 2.281%. In the case of `N#Cc1cnn(C(=O)COc2ccccc2F)c1N`, the “Percent Effect” value is reported as -3.189%. With `Brc1cnc(NCCCOCC2CCOC2)nc1` (stereo not given) the “Percent Effect” value was -7.311%. `Cc1cccc(-c2c[nH]c(C3CCCN3C(=O)c3cc(C)n[nH]3)n2)c1` (stereo not given) was tested, and the “Percent Effect” value was 16.57%. `CCN(CCOC)C(=O)CCc1scnc1C` was tested, and the “Percent Effect” value was 1.791%. In the case of `CS(=O)(=O)N1CCCC12CCN(Cc1ccoc1)CC2`, the “Percent Effect” value is reported as 99.65%. `CN1C[C@@H]2CN(Cc3ccsc3)CCC[C@]2(C(=O)O)C1.O=C(O)C(F)(F)F.O=C(O)C(F)(F)F` was tested, and the “Percent Effect” value was 3.355%. With `CC(Oc1ccc(S(C)(=O)=O)cc1)C(=O)NC(N)=O` (stereo not given) the “Percent Effect” value was -0.9866%. `CCC(CNC(C)=O)(OC)c1ccccc1` (stereo not given) was tested, and the “Percent Effect” value was -7.237%. `Cc1ccc(C(=O)N2C[C@@H]3CN(c4ncccn4)C[C@@H]3C2)cc1` was tested, and the “Percent Effect” value was 3.247%. With `Cc1cc(C)n(CC2CCCN2Cc2ncc(C(C)(C)C)o2)n1` (stereo not given) the “Percent Effect” value was 98.37%. `CNS(=O)(=O)c1cccc(C(C)NCc2ccc(F)c(F)c2)c1` (stereo not given) was tested, and the “Percent Effect” value was 18.96%. `Cc1c(Br)cc2c(c1C)OCC(N(C)C)C2=O` (stereo not given) was tested, and the “Percent Effect” value was 95.66%. With `O=C(O)C(F)(F)F.O=C(O)C(F)(F)F.O=C(O)c1cc2c(nc1-c1ccoc1)CCN(Cc1ccco1)CC2` the “Percent Effect” value was 4.884%. For `O=C(O)C(F)(F)F.O=C(c1ccco1)N1C[C@@H]2[C@@H](C1)OCC(=O)N2Cc1cccnc1`, the “Percent Effect” value was -32.49%. In the case of `Cc1cc(C)n(CC2CN(CC(=O)N3CCC3)CCO2)n1` (stereo not given), the “Percent Effect” value is reported as 107.3%. In the case of `CC(c1ccc(Cl)cc1)N1CCN(CCCS(N)(=O)=O)CC1` (stereo not given), the “Percent Effect” value is reported as 8.4%. `O=C(c1ccncc1F)N1CCOC(c2cccc(O)c2)C1` (stereo not given) was tested, and the “Percent Effect” value was -9.281%. In the case of `CCn1c(C)nnc1CN(C)C1CCN(Cc2nnc(C3CC3)o2)C1` (stereo not given), the “Percent Effect” value is reported as 99.37%. `CN1CC[C@]2(CN(Cc3nccs3)C[C@H]2c2ccccc2)C1=O.O=C(O)C(F)(F)F` was tested, and the “Percent Effect” value was -12.3%. `CN(C)[C@@H]1CCN(S(=O)(=O)c2cn(C)cn2)[C@H]1Cc1cccnc1.O=C(O)C(F)(F)F.O=C(O)C(F)(F)F.O=C(O)C(F)(F)F` was tested, and the “Percent Effect” value was 0.7375%. With `Cc1cccc(CN2CCN(C(=O)c3cnc(C)[nH]c3=O)CC2)c1` the “Percent Effect” value was -2.506%. With `CNC(=O)COC1COC2(CCN(c3ccc(C#N)cc3)CC2)C1.O=C(O)C(F)(F)F` (stereo not given) the “Percent Effect” value was 4.884%. For `CC(=O)NCCNC(=O)c1cc(Br)c2c(c1)OCCO2`, the “Percent Effect” value was -14.07%. For `CO[C@@H]1CC[C@@H](NC(=O)c2ccc(OCCN3CCCC3)cc2)[C@H]1O`, the “Percent Effect” value was 109.4%. With `Cc1cc(C)n(CC2CCCN2CCCS(N)(=O)=O)n1` (stereo not given) the “Percent Effect” value was -6.761%. In the case of `COCCNC(=O)[C@H]1C[C@@H]2CCN(c3ncccn3)C[C@@H]2O1`, the “Percent Effect” value is reported as 107.5%. With `Cc1[nH]ccc1C(=O)N1CCC(c2nnc(Cn3ccnc3)n2C)CC1` the “Percent Effect” value was 6.251%. For `CC(C)CN1CCCn2nc(CNC(=O)c3cccnc3O)cc2C1`, the “Percent Effect” value was -4.035%. With `CCN1CCCC(c2c(-c3ccccc3)ncn2Cc2csc(N)n2)C1` (stereo not given) the “Percent Effect” value was 4.265%. With `CC(C)NC(=O)C1CCc2nnc(CNC(=O)C3CC3)n21` (stereo not given) the “Percent Effect” value was 113.3%. With `Fc1cc(CNc2nncs2)ccc1Cl` the “Percent Effect” value was -25.14%. With `COCCN1C[C@H]2CC[C@@H]1CN(CC(=O)Nc1ccn(C)n1)C2` the “Percent Effect” value was 0.2654%. For `CSCCN(C)Cc1ccc(F)cc1C#N`, the “Percent Effect” value was -7.692%. For `CCS(=O)(=O)N1CCC2(CN(C(=O)c3cn(C)cn3)C2)C1`, the “Percent Effect” value was -4.508%. In the case of `CCN1CC2(CC1=O)CN(C(=O)NC)CCN(S(C)(=O)=O)C2` (stereo not given), the “Percent Effect” value is reported as 1.458%. For `CS(=O)(=O)Nc1cccc(CNC(=O)CCC(=O)c2cccs2)c1`, the “Percent Effect” value was 1.298%. For `Cn1cc(CN2CC[C@H]3C[C@@H](c4nc(C5CC5)cs4)O[C@@H]3C2)cn1`, the “Percent Effect” value was -0.3412%. In the case of `CC(=O)NCc1cc(-c2cccs2)n(C2CCCC2)n1`, the “Percent Effect” value is reported as 97.9%. For `O=C(Nc1cccc(CNCc2cccs2)c1)C1CCCC1`, the “Percent Effect” value was 0.6832%. In the case of `CS(=O)(=O)CCC(=O)NC1CC(c2ccccc2Cl)C1` (stereo not given), the “Percent Effect” value is reported as -3.689%. With `Cc1ccc(SCC(=O)NS(=O)(=O)c2ccc3c(c2)OCCO3)cc1` the “Percent Effect” value was -12.07%. `COc1c(CNCCC(=O)Nc2cccc(C)n2)c(C(C)C)nn1C` was tested, and the “Percent Effect” value was -41.29%. In the case of `Cc1nc2ccccc2c(=O)n1CCC(=O)N1CCNC(=O)C1`, the “Percent Effect” value is reported as -8.423%. For `Cc1nc(N2CCCN(C(=O)c3ccsc3)CC2)c2cnn(C)c2n1`, the “Percent Effect” value was 93.06%. `Cc1ccc(N2CC[C@@H](NC(=O)c3cnccn3)[C@H](O)C2)nn1` was tested, and the “Percent Effect” value was 13.4%. In the case of `Cc1cccn2cc(CN3CCCC(O)C3)nc12` (stereo not given), the “Percent Effect” value is reported as -5.177%. With `CCOc1ccc(CC(CNC(=O)c2sccc2C)C(N)=O)cc1` (stereo not given) the “Percent Effect” value was 1.626%. For `CN1CCO[C@@H]2CN(C(=O)NCc3ccccc3)CC[C@@H]2C1.O=C(O)C(F)(F)F`, the “Percent Effect” value was 100.3%. `CCOC1CCN(C(=O)c2cnn(-c3ccccc3Cl)c2)CC1` was tested, and the “Percent Effect” value was -5.801%. With `CCNc1cc(N2CCN(C(=O)c3ccc(OC)cc3)CC2)nc(C)n1` the “Percent Effect” value was 4.812%. `CC1CCN(C(=O)[C@@H]2C[C@@H]3CCN(CC4CCOCC4)C[C@@H]3O2)CC1.O=C(O)C(F)(F)F` was tested, and the “Percent Effect” value was -4.888%. For `CC(C)CN1CCC2(CCN(Cc3nccs3)CC2)C1=O.O=C(O)C(F)(F)F`, the “Percent Effect” value was 1.148%. For `Cc1cc(C)n(CC(C)CNC(=O)CCc2ccco2)n1` (stereo not given), the “Percent Effect” value was 10.87%. `Cc1cc(C(=O)N2CCN(C(=O)CC(C)C)[C@@H]3CS(=O)(=O)C[C@@H]32)no1` was tested, and the “Percent Effect” value was -7.208%. With `Cc1occc1C(=O)N1CCCN(Cc2nccn2C)CC1` the “Percent Effect” value was 92.51%. For `CCS(=O)(=O)N(C)C(=O)c1cc(C)n(-c2cccc(OC)c2)c1C`, the “Percent Effect” value was -13.82%. For `O=S(=O)(C/C=C/c1ccccc1)Cc1nc(C2CC2)no1`, the “Percent Effect” value was 14.62%. In the case of `O=C(Cn1ccnc1)N1CCC(n2cc(-c3cccc(Cl)c3)nn2)CC1`, the “Percent Effect” value is reported as 2.937%. For `O=C(NCCc1ccn(-c2ccccc2)n1)N1CCCC(O)C1` (stereo not given), the “Percent Effect” value was 108.2%.
